Laboratory results published in PubChem BioAssay (Tox21).
Inconclusive results are not listed. Where a structure was tested more than once in an assay, its records may differ in their call. Active and inactive are the calls of the source. Calls follow the shape of the full dose curve.

assay: p53 small molecule agonists, cell-based qHTS assay with rat liver microsomes: qHTS cell viability counter screen (AID 1963580); conditions: p53RE-bla HCT-116 + rat microsomes, ATP viability, 16 h; series mostly up to 66 µM; activity change, negative = cytotoxicity: at the top concentration; also: nearly all actives have a fitted effect of over 45% in size
Excerpt: National Center for Advancing Translational Sciences [NCATS]
Division of Preclinical Innovation [DPI]
U.S. Environmental Protection Agency [EPA]
National Institutes of Environmental Health Sciences [NIEHS]
National Toxicology Program [NTP]
U.S. Food and Drug Administration [FDA]
p53, a tumor suppressor protein, is activated following cellular insult, including DNA damage and other cellular stresses. The activation of p53 regulates cell fate by inducing DNA repair, cell cycle arrest, apoptosis, or cellular senescence. The activation of p53, therefore, is a good indicator of DNA damage and other cellular stresses. The CellSensor p53RE-bla HCT-116 cell line contains a stably integrated beta-lactamase reporter gene under control of the p53 response elements. The activation of the reporter gene under culture conditions can be detected by fluorescence intensity. This cell line was used to screen the Tox21 10K compound library in the condition of presence of rat liver microsomes and to identify agonists that activate the p53 signaling pathway after in vitro metabolic activation (Ooka et al., Archive of Toxicology 96:1975-1987, 2022). The cytotoxicity of the Tox21 compound library against the p53 RE-bla HCT-116 cell line was tested in parallel by measuring the intra cellular ATP content in the same wells.
Tox21 Assay Protocol Summary:
The p53RE-bla cells were dispensed at 4,000cells/3ul/well in 1536-well black-clear bottom plates. After the assay plates were incubated at 37 C, 5% CO2 incubator for 5 hours, 23 nL of compounds dissolved in DMSO, positive controls or DMSO only was transferred to the assay plate. Following compound addition, 3 uL of rat liver microsomes (Molecular Toxicology, Boone, NC) at final concentration of 0.5 mg/mL and 1uL of B-Nicotinamide adenine dinucleotide 2'-phosphate (NADPH) at final concentration of 0.5 mg/mL were transferred to the assay plate. The plates were incubated at 37 C for 16 hours. 1 uL of LiveBLAzer detection mixture was added to each well and the plates were incubated at room temperature in the dark for 2 h. Fluorescence intensity at 460 and 530 nm emission and 405 nm excitation were measured by an Envision plate reader. For cell viability readout that measures cytotoxicity, 4 ul/well of CellTiter-Glo reagent was added into the assay plates using a Flying Reagent Dispenser. After 30 min incubation at room temperature, the luminescence intensity in the plates was measured using a ViewLux plate reader.
% is scaled to controls: 0 for no effect and ±100 for the full control effect; potency is read from the fitted curve at half-maximal effect.

| SMILES | activity change, negative = cytotoxicity | Potency |
| --- | --- | --- |
| O=P(O)(OCc1ccccc1)OCc1ccccc1 | 1.38% (inactive) |  |
| Fc1c(F)c(F)c(Br)c(F)c1F | 4.06% (inactive) |  |
| CC(C)c1cccc(O)c1 | -13.3% (inactive) |  |
| Cc1cccc(N)n1 | 1.8% (inactive) |  |
| COc1cc(/C=C/C(=O)O[C@H]2CC[C@]34C[C@]35CC[C@]3(C)[C@@H]([C@H](C)CCC=C(C)C)CC[C@@]3(C)[C@@H]5CC[C@H]4C2(C)C)ccc1O | -0.139% [at 30.3 µM] (inactive) |  |
| OC1CCCCCCCCCCC1 |  | inactive |
| CC1=CC[C@@H]2C[C@H]1C2(C)C | 4.85% [at 13.5 µM] (inactive) |  |
| OCCc1ccccn1 | 1.01% (inactive) |  |
| O=C(O)c1ccccc1S | 0.673% [at 30.3 µM] (inactive) |  |
| COc1ccc(C(=O)NCc2ccc(OCCN(C)C)cc2)cc1OC | 0.999% [at 30.3 µM] (inactive) |  |
| CC(=O)CC(=O)Nc1ccc2[nH]c(=O)[nH]c2c1 | 0.515% (inactive) |  |
| Cn1ccnc1 | -5.95% (inactive) |  |
| OCCNCCO |  | inactive |
| O=C(O)[C@H](O)[C@@H](O)[C@H](O[C@@H]1O[C@H](CO)[C@H](O)[C@H](O)[C@H]1O)[C@H](O)CO | -3.74% [at 30.3 µM] (inactive) |  |
| Cc1ccc(S(=O)(=O)NC(=O)NC2CCCCCCC2)cc1 | 6.29% [at 30.3 µM] (inactive) |  |
| CC(=O)C1(C)CC2=C(CCCC2(C)C)CC1C (stereo not given) | -0.731% (inactive) |  |
| O=S(=O)(O)c1ccc2c(N=Nc3ccc(S(=O)(=O)O)c4ccccc34)c(O)c(S(=O)(=O)O)cc2c1 | -3.24% [at 5.99 µM] (inactive) |  |
| c1cnccn1 | -11.8% (inactive) |  |
| Nc1ccc(N)c(Cl)c1 |  | inactive |
| CCCCOC(=O)[C@H](C)O | -0.533% (inactive) |  |

| SMILES | activity change, negative = cytotoxicity | Potency |
| --- | --- | --- |
| CCc1ccc(Br)cc1 | -2.19% (inactive) |  |
| CC(C)=CCCC(C)O (stereo not given) | 5.06% (inactive) |  |
| CC/C=C\C/C=C\C/C=C\CCCCCCCC(=O)O | -8.49% (inactive) |  |
| C=C1CC/C=C(\C)CC[C@@H]2[C@@H]1CC2(C)C | -10.1% (inactive) |  |
| CC1=CC(C)C(C=O)CC1 (stereo not given) | 5.95% (inactive) |  |
| C[N+]1([O-])CCOCC1 | 1.28% (inactive) |  |
| O=C1CC2CC1C1CCCC21 (stereo not given) | 0.335% (inactive) |  |
| CCCc1ccc(N)cc1 | 1.87% (inactive) |  |
| CCN(CC#N)c1cccc(C)c1 | -6.76% (inactive) |  |
| OCC(CO)(CO)CO |  | inactive |
| CCO/C([O-])=N/c1c[n+](N2CCOCC2)no1 | 3.19% [at 30.3 µM] (inactive) |  |
| COc1ccc(CCN2CCC(Nc3nc4ccccc4n3Cc3ccc(F)cc3)CC2)cc1 |  | 26.3 µM (active) and inactive |
| Clc1ccc(C(c2ccccc2Cl)C(Cl)Cl)cc1 (stereo not given) |  | inactive |
| Nc1cc(S(=O)(=O)O)ccc1S(=O)(=O)O | -0.844% (inactive) |  |
| COC(=O)CC(C(C)=O)C(=O)OC (stereo not given) | 0.875% (inactive) |  |
| Fc1ccccc1-c1ccccc1 | 2.86% (inactive) |  |
| CCOC(=O)[C@H](CCc1ccccc1)N[C@@H](C)C(=O)N1C(=O)N(C)C[C@H]1C(=O)O | -2.76% [at 30.3 µM] (inactive) |  |
| OCCOCCN1CCN(C2=Nc3ccccc3Sc3ccccc32)CC1 |  | inactive |
| Oc1cc(O)c2c(c1)O[C@H](c1ccc(O)c(O)c1)[C@H](O)C2 | -7.96% [at 30.3 µM] (inactive) |  |
| N#CCC(=O)O |  | inactive |
